Cycloheximide cs = counter-screen hit for Shiga toxin inhibitors, cycloheximide | cell reporter, cycloheximide protein synthesis inhibition counterscreen | 12% of 300,000 active | AID 2314 | max response, %; in the data active = max response mostly above about 13%, no sharp cut-off; inactive = mostly below about 14%; note: read at 38.3 µM for the half of the compounds with a filed dose; 0% is about no effect
Pf growth 96h = inhibits malaria parasite growth, 96 h; P. falciparum luciferase reporter growth, 96 h; Potency, µM (titrated, usually from 28.7 µM), inactives show top-dose activity change, negative = inhibition, most hits filed as inhibitors; 6.9% of 320,000 active; active = well fitted inhibition curve with a large enough effect; inconclusive = small, poorly fitted or top-dose-only effect, or another doubt; inactive = no such curve, though single readings can be large or run the other way; note: potency is the fitted concentration of half-maximal effect; % is set by controls: 0 for no effect and ±100 for the full control effect
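Infected RBCs, 2% Hct / 0.05% parasitemia final; luciferase-reporter P. falciparum; cpd 96 h, 37 C, 5% CO2; luciferase detection reagent; luminescence.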
SARS PLP yeast = blocks SARS-CoV papain-like protease in a yeast assay; S. cerevisiae expressing SARS-CoV PLpro, growth rescue; Potency, µM (top dose mostly 32.9 µM), for inactives: top-dose activity, positive = growth rescue, most hits filed as activators; 0.19% of 330,000 active; note: potency is the fitted concentration of half-maximal effect; 0% is about no effect; nearly all actives have a fitted effect of over 55% in size
Pf growth 48h = P. falciparum growth inhibition at 48 hours (one generation); 5.9% of 310,000 active; P. falciparum luciferase growth in erythrocytes, 48 h; Potency, µM (series often up to 28.7 µM), inactives show at the highest dose activity change, negative = inhibition, actives largely listed as inhibitors; active = well fitted inhibition curve with a large enough effect; inconclusive = small, poorly fitted or top-dose-only effect, or another doubt; inactive = no such curve, though single readings can be large or run the other way; note: potency is the fitted concentration of half-maximal effect; % is set by controls: 0 for no effect and ±100 for the full control effect
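Here the parasites carry a stable luciferase gene and grow inside erythrocytes in Albumax-based RPMI medium with compound for one erythrocytic cycle. Activity is scored as loss of luminescent signal.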
Shiga toxin inh = blocks Shiga toxin action in Vero cells. Vero cells, Shiga toxin protein synthesis inhibition reporter. inhibition, % at 38.7 µM. 9.2% of 290,000 active; in the data active = inhibition mostly above about 28%, no sharp cut-off; inactive = mostly below about 43%; note: 0% is about no effect
NS1 function inh = influenza NS1 inhibition; 0.4% of 270,000 active; Potency, µM (titrated, usually from 46.1 µM), for inactives: at the highest dose activity, positive = more growth; AID 2326; note: potency is the fitted concentration of half-maximal effect; actives are rising curves; nearly all actives have a fitted effect of over 50% in size
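A cell-based growth assay was used: compounds that relieve NS1-induced slow growth of budding yeast raise OD600. Assay medium was yeast nitrogen base with ammonium sulphate and -URA supplement, pH 6.0, with 2% galactose.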
* = called active by the depositor; i = inactive; ? = inconclusive; nt = no result shown. Shown are actives, neighbours in structure and some others; about 21% of the full set was active somewhere. Unless noted, calls come from the whole dose curve.

SMILES	Cycloheximide cs	Pf growth 96h	SARS PLP yeast	Pf growth 48h	Shiga toxin inh	NS1 function inh
CCOC(=O)Cc1c(C)[nH]c(=S)[nH]c1=O	1	-29%	3%	1.3µM*	3	0%
Cc1ccc(C(=O)N/C(=C\c2cn(S(=O)(=O)N(C)C)c3ccccc23)C(=O)NCCN2CCOCC2)cc1	0	?	-3%	?	9	-9%
CC(=O)c1c(C)[nH]c(C(=O)Nc2ccccc2Cl)c1C	19	51%	nt	58%	46*	-11%
O=C(Nc1ccccc1)C1Cc2ccccc2CN1C(=O)c1ccco1 (stereo not given)	57*	?	-2%	nt	104	17%
Cc1cc(C)n(CC(=O)N2CCCC(N3CCN(c4ccc(F)cc4)CC3)C2)n1 (stereo not given)	4	-8%	2%	-14%	-22	7%
O=C(COc1ccccc1[N+](=O)[O-])OCC(=O)c1ccc(Br)s1	nt	nt	-24%	nt	nt	nt
Fc1ccc(CN2CCN(c3ncccn3)CC2)cc1	-2	?	1%	nt	-13	5%
O=C(NCc1ccco1)C1CC(c2ccc(Cl)cc2)=NO1 (stereo not given)	27*	24%	0%	25%	32	1%
CN(C)CCNC(=O)c1csc(Nc2cccc3ccccc23)n1	-4	?	nt	?	nt	4%
CCCCn1c(N)c(N(CCOC)C(=O)CCCc2nc3ccccc3c(=O)[nH]2)c(=O)[nH]c1=O	nt	11%	5%	27%	nt	nt
COc1ccc(CCNCC(=O)Nc2ccccc2C(F)(F)F)cc1	-2	-28%	-1%	13µM*	-1	nt
Cc1cc2c(NC(=O)Nc3ccccc3)cccc2nn1	5	13µM*	1%	?	20	3%
O=C(COC(=O)/C=C/c1cccc(Cl)c1)NC1CCCC1	nt	-21%	-1%	13%	nt	nt
Cc1ccc(S(=O)(=O)N(CC(=O)N2CCC(C)CC2)Cc2ccccc2F)cc1	10	nt	-6%	?	-15	-1%
O=C1CN(C(=O)CSc2nncs2)c2ccccc2N1	-1	11%	1%	-7%	-2	nt
O=C(O)CC1=C(c2ccc(F)cc2)CCC1=O	-2	6.6µM*	4%	-9%	-7	2%
Cc1nccn1CC(O)Cn1c2ccccc2c2ccccc21 (stereo not given)	7	-12%	-27%	?	6	5%
CC1CN(C(=O)CCC(=O)NCCCN2C(C)CCCC2C)c2ccccc2O1 (stereo not given)	-2	42%	-3%	-18%	1	3%
CCc1nc2cc3sc(CC)nc3cc2s1	25*	?	0%	404%	74*	nt
Cc1cc(=O)[nH]c(N/N=C/c2ccc(Cl)cc2Cl)n1	-6	?	2%	29%	-6	8%
COc1nc(C)ccc1-c1noc(-c2ccco2)n1	39*	nt	-1%	231%	81*	2%
Cn1ncc(Br)c1C(=O)Nc1ccc(Br)cn1	-3	48%	-5%	37%	-2	-2%
C=CCn1c(=NC(=O)c2ccco2)sc2cc(C(=O)OCC)ccc21	3	6.6µM*	7%	15%	-5	9%
N#Cc1cc(Sc2ccccn2)c([N+](=O)[O-])cc1C#N	8	69%	3%	3.7µM*	-10	nt
CC1CCC(=NNC(=O)Cc2cccn2C)CC1 (stereo not given)	-1	1%	0%	7%	3	nt
SMILES	Cycloheximide cs	Pf growth 96h	SARS PLP yeast	Pf growth 48h	Shiga toxin inh	NS1 function inh
O=C(/C=C/c1ccc(O)cc1)c1ccc(O)cc1O	29*	?	-14%	?	34	-41%
O=C(Nc1ccccc1O)c1ccccc1O	32*	7%	-18%	?	53*	-193%
COc1ccc(CCNCC(=O)Nc2ccc(OC(F)(F)F)cc2)cc1OC	2	0%	8%	2%	5	12%
COC(=O)C1=C[C@@H](C(=O)OC)[C@@H]2C3=C(C(=O)[C@@]2(C)NC(=O)c2ccccc2)[C@H](C)[C@@H]2C(=O)N(Cc4ccccc4)C(=O)[C@@H]2[C@@H]3C1	0	nt	nt	nt	2	nt
Cc1oc2cc(O)cc(C)c2c(=O)c1-c1cnn(-c2ccccc2)c1	8	-1%	-25%	13µM*	23	-8%
CN1C(=O)C2(NC(=O)c3ccccc3N2C)c2ccccc21 (stereo not given)	-2	50%	0%	0%	-5	2%
Cc1cccnc1NC(=O)Nc1ccccc1	27*	86%	0%	90%	49*	-42%
CC(=O)c1ccc(OCC(=O)NCc2ccc(F)cc2)cc1	15	?	-1%	-4%	22	nt
CNc1c([N+](=O)[O-])cnn1-c1ccc(C)cc1	0	?	0%	3.3µM*	17	-6%
O=C(O)c1ccc(S(=O)(=O)N2CCc3ccccc3C2)cc1	-1	9.3µM*	3%	-9%	-15	-15%
CC(C)c1ccc(NNC(=O)C2CCC2)cc1	-1	10%	-1%	9%	8	-32%
O=C(CCSc1ccc(Br)cc1)Nc1cccnc1	-2	7%	-9%	-1%	3	-40%
CC1CC(C)CN(S(=O)(=O)c2ccc(C(=O)NCc3ccco3)cc2)C1 (stereo not given)	5	8.3µM*	-1%	?	-7	nt
COc1ccc(C2CC(c3ccccc3)=NN2C(=O)COC(=O)/C=C/c2ccc(O)c(OC)c2)cc1 (stereo not given)	2	?	-1%	15µM*	19	17%
COC(=O)[C@@H](NC(=O)c1cc(COc2cncc(Cl)c2)on1)c1ccccc1	40*	-9%	-4%	10%	34	-8%
Brc1cc2c(cc1CN1CCN(c3ccccc3)CC1)OCCO2	-2	12%	-2%	6%	7	-5%
CCc1ccccc1NC(=S)N1CCN(c2cccc(OC)c2)CC1	1	-3%	2%	38%	nt	5%
Cc1cccc(NC(=S)NNC(=O)c2ccccc2Br)c1	20*	64%	?	0%	78*	-9%
CCOC(=O)C1=C(C)NC(C)=C(C(=O)OCC)C1c1cccs1	-1	9.3µM*	-7%	9.3µM*	11	6%
O=C(COC(=O)c1c(Cl)cccc1Cl)Nc1ccccc1Br	26*	?	-24%	?	18	-17%
COc1cccc(C(=O)O/N=C(\N)c2ccccn2)c1OC	10	215%	-3%	-20%	-6	-4%
O=C(O)CC1=C(Nc2ccccc2)C(=O)N(c2ccccc2)C1c1ccc(F)cc1 (stereo not given)	52*	85%	-16%	88%	99*	20%
CS(=O)(=O)c1ccccc1COC(=O)Nc1ccc(Cl)cc1	21*	46%	-3%	36%	36	-13%
CCOc1cc(/C=N/NC(=O)C(OC)c2ccccc2)ccc1O (stereo not given)	-2	63%	?	-10%	-6	-18%
COc1ccccc1N1CCN(C(=O)/C=C/c2cccs2)CC1	18*	11%	3%	?	54*	-8%
O=C(CSc1n[nH]c(=O)n1Cc1ccccc1)Nc1ccc(N2CCOCC2)cc1	nt	-1%	-2%	47%	nt	nt
O=C(COc1ccc(Cl)cc1)Nc1ccc(N2CCN(C(=O)c3ccco3)CC2)cc1	4	12µM*	-2%	?	-18	-3%

Screening data from PubChem BioAssay.
